In PubChem BioAssay AID485275 (NMMLSC, 2010):
In all, about 330,000 compounds went through this assay and about 1,400 (0.42%) were called active. For the sample, actives were picked, then their nearest neighbours and some compounds at random. Values without a mark were called inactive.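 Rule for the calls: active = plate passing quality check with inhibition over a set limit, or well fluorescence over plate mean plus 4 SD; inactive = the rest.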

assay: antifungal drug efflux pump blockers, triplex strains – S. cerevisiae, Nile Red, multiplex, primary screen (AID 485275);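 note: Nile Red retained in pooled yeast measured as flow cytometry median fluorescence; 0% = buffer negative control and 100% = Enniatin B positive control; higher means more Nile Red kept so more efflux inhibition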; conditions: S. cerevisiae Candida pump triplex, at 10 µM, hits give high values

| Compound | inhibition |
| --- | --- |
| CSCCC(NS(=O)(=O)c1ccc(C)cc1)C(=O)N1CCCC1 (centres undefined) | 1.45% (active) |
| CCOC(=O)C1CCN(C(c2cc3cc(C)cc(C)c3[nH]c2=O)c2nnnn2C2CCCCC2)CC1 (centres undefined) | 0.07% |
| Cc1ccc2[nH]c(=O)c(CN3CCCCC3)c(-c3ccccc3)c2c1 | 0.13% |
| O=C(COc1ccc(/C=N/NC(=O)c2ccc(O)cc2)cc1)Nc1ccc([N+](=O)[O-])cc1 | -0.1% |
| Cc1cccc(-n2c(C)cc(/C=N\NC(=O)c3cccs3)c2C)c1 | -0.56% |
| CCCN(CC(=O)Nc1ccccc1C)C(=O)c1ccc2[nH]c3c(c2c1)CC(C)CC3 (centres undefined) | 0.26% |
| C/C(N)=C(/C#N)C(=O)COC(=O)c1cc(-c2cccc(Br)c2)nc2ccccc12 | 37.8% (active) |
| CC1CCN(C(=O)CCNC(=O)c2ccccc2)CC1 | -0.28% |
| CCn1c(/C=C/c2ccc([N+](=O)[O-])o2)nc2ccccc2c1=O | 1.26% (active) |
| COCCNC(=O)c1ccc2c(c1)ncn2-c1ccc(C)c(Cl)c1 | 0.09% |
| COC(=O)[C@]1(CC(C)C)N[C@H](c2ccc(SC3CCCCC3)cc2)[C@@H]2C(=O)N(C)C(=O)[C@@H]21 | -0.02% |
| Cn1c(N)c(C(=O)COC(=O)COc2ccc(Cl)cc2)c(=O)n(C)c1=O | 0% |
| Cc1ccc(-c2csc(NC3OC(=O)c4ccccc43)n2)cc1 (centres undefined) | 0.03% |
| CCOC(=O)c1c(NC(=O)C2(C)Cc3ccccc3C(=O)O2)sc2c1CCCC2 (centres undefined) | 0.15% |
| CCN(CC)CCn1c2c(c(SCC(=O)Nc3ccc(C(C)C)cc3)nc1=O)CCC2 | -0.06% |
| Cc1ccccc1NC(=O)CSC(=O)c1ccccc1 | -0.08% |
| O=C(O)c1cc(Cl)c(Cl)cc1C(=O)Nc1cccc2ncccc12 | -0.06% |
| Cc1cccc(OCCC(=O)OCc2csc(CC(=O)Nc3ccccc3C)n2)c1 | 0.08% |
| O=S(=O)(c1ccc2c(c1)OCCO2)N1CCc2ccccc21 | 0.34% |
| COc1cc(NC(=O)c2ccc3c(c2)OCO3)ccc1NC(=O)c1cccs1 | -0.1% |

| Compound | inhibition |
| --- | --- |
| CC(C)C(=O)N1CCN(c2nc(-c3ccccc3)c3c(c2C#N)CC(C)(C)OC3)CC1 | -0.13% |
| Cn1nnnc1SCC(=O)Nc1ccccc1C(=O)NC1CC1 | 0% |
| COc1ccccc1C1CCN(c2ccc([N+](=O)[O-])cn2)CC1 | 0.16% |
| O=C(NCc1nnc(SCC(=O)N2CCCCCC2)o1)c1ccc(F)cc1 | -0.18% |
| CCOC(=O)N1CCN(C(=O)C2CCN(S(C)(=O)=O)CC2)CC1 | -0.13% |
| O=C(Nc1nccs1)c1cc(S(=O)(=O)N2CCOCC2)c(Cl)cc1Cl | -0.05% |
| COc1cccc(CNS(=O)(=O)c2csc(C(N)=O)c2)c1 | -0.01% |
| Cc1ccc(C(=O)NC(=S)Nc2ccc(N3CCOCC3)cc2)cc1 | 0% |
| Cc1ccc(/C=C(\C#N)C(=O)Nc2cccc3ncccc23)o1 | 6.65% (active) |
| CC(C)C(=O)N1CCC2(CC1)Oc1ccc(F)cc1C(=O)C21CC(c2ccccc2)=NO1 (centres undefined) | 78.3% (active) |
| CC(C)c1nnc(NC(=O)C2CCCN2S(=O)(=O)c2ccc(Cl)cc2)s1 (centres undefined) | -0.16% |
| O=C(Cc1ccccc1)NCC1OCCc2ccccc21 (centres undefined) | 0.87% (active) |
| O=C(CCC1CCCN(C(=O)Cc2ccc(F)cc2)C1)N1CCN(c2ccccn2)CC1 (centres undefined) | -0.13% |
| Cc1nnc(SCC(=O)NC(=O)NC2CCCC2)n1N | 0.12% |
| COc1ccc2sc(-c3ccccc3OC)c(-c3ccc(OCCN4CCCC4)cc3)c2c1 | 198% (active) |
| CC1CCN(C(=O)CCc2nnc3ccc(NCc4ccco4)nn23)CC1 | 0.1% |
| COc1ccccc1CSc1ncc(-c2ccc([N+](=O)[O-])cc2)[nH]1 | 18.3% (active) |
| CCC(Cc1ccccc1)NS(=O)(=O)c1ccc2c(c1)NC(=O)CS2 (centres undefined) | -0.01% |
| Cc1c(CCOC(=O)CC23CC4CC(CC(C)(C4)C2)C3)sc[n+]1Cc1ccc([N+](=O)[O-])cc1 | 0.61% (active) |
| Cn1c(=O)c2c(nc(N3CCCCCC3)n2CC(O)COc2ccc(Cl)cc2)n(C)c1=O (centres undefined) | 0.11% |

| Compound | inhibition |
| --- | --- |
| Cc1c(CCO)sc[n+]1CC(=O)OC12CC3CC(CC(C3)C1)C2 | -0.46% |
| CC(=O)Nc1ccc(S(=O)(=O)NC(C)C(=O)OCCOc2ccc(F)cc2)cc1 (centres undefined) | -0.06% |
| CCN(CC)CCNC(=O)CCCCCn1c(=O)[nH]c2cc(C(=O)OC)ccc2c1=O | -0.02% |
| Cc1cccc(N2CCN(C(=O)CCS(=O)(=O)c3ccc4c(c3)NC(=O)C(C)S4)CC2)c1C (centres undefined) | -0.07% |
| CCOC(=O)c1c(NC(=S)NC(=O)c2ccco2)sc2c1CCCC2 | 1.02% (active) |
| COc1cc(C(=O)NCc2ccc(-n3cccc3)cc2)cc(OC)c1OC | 0.13% |
| CN(C)c1ccc(/C=N/NC(=O)c2ccc(Cn3cc(Br)cn3)o2)cc1 | -0.5% |
| O=C(O)CCCCCCCCCC[n+]1ccccc1 | 0.3% |
| COc1cccc(CNC(=O)C(=O)NCCC2CCCCN2S(=O)(=O)c2ccc(C)cc2)c1 (centres undefined) | 0.03% |
| CCOc1ccc(NC(=O)CN(C)C(=O)COc2cccc(CC)c2)cc1OCC | 0.06% |
| CCCCN1C(=O)/C(=C2/C=CC=CN2C)SC1=S | 0.04% |
| CCn1c(=O)c(C(=O)NCc2ccc3c(c2)OCO3)c(O)c2ccccc21 | -0.11% |
| CCCCCCCCCCCCCCCC(=O)OC/C=C(C)/C=C/C=C(C)/C=C/C1=C(C)CCCC1(C)C | 1.61% (active) |
| Cc1ccc(-n2c(C)cc(/C=N\NC(=O)CC(=O)NC(C)C)c2C)cc1 | -0.13% |
| CCOC(=O)c1[nH]ncc1CN1CCCC(C(=O)c2ccc(OC)cc2C)C1 (centres undefined) | 0.25% |
| CCn1ncc(C2=NOC(C(=O)Nc3ccccc3C(=O)OC)C2)c1C (centres undefined) | -0.18% |
| CSCCC(NC(=O)c1ccccc1)C(=O)N1CCCCCCC1 (centres undefined) | 0.05% |
| CCOc1ccc2nc(Cl)c(C3CC(c4ccccc4)=NN3C(=O)c3cccs3)cc2c1 (centres undefined) | 0.46% (active) |
| Cc1ccc(C(=O)Nc2ccn(C)n2)cc1 | -0.02% |
